According to ChEMBL document CHEMBL3988442, “University of Dundee, Small-Polar-MMV Screening Library” (2021):
For some assays here: Entries with a potency or affinity are not part of this list.

Assays:
Parameters in all cases: scale not given: direction of the effect not stated beside the values
[1] = target: Protein translocase subunit SecA (Escherichia coli (strain K12)) (UniProt P10408); assay: Assay to Identify E. coli SecA ATPase Inhibitors; type: functional; settings: 30 µM
[2] = target: T1, Ubiquitin-activating enzyme e1, putative (Leishmania donovani (strain BPK282A1)) (UniProt E9BSI1); assay: Leishmania donovani Ubiquitin Activating Enzyme (LdE1); type: functional; settings: 30 µM
T1 sequence (whole entry): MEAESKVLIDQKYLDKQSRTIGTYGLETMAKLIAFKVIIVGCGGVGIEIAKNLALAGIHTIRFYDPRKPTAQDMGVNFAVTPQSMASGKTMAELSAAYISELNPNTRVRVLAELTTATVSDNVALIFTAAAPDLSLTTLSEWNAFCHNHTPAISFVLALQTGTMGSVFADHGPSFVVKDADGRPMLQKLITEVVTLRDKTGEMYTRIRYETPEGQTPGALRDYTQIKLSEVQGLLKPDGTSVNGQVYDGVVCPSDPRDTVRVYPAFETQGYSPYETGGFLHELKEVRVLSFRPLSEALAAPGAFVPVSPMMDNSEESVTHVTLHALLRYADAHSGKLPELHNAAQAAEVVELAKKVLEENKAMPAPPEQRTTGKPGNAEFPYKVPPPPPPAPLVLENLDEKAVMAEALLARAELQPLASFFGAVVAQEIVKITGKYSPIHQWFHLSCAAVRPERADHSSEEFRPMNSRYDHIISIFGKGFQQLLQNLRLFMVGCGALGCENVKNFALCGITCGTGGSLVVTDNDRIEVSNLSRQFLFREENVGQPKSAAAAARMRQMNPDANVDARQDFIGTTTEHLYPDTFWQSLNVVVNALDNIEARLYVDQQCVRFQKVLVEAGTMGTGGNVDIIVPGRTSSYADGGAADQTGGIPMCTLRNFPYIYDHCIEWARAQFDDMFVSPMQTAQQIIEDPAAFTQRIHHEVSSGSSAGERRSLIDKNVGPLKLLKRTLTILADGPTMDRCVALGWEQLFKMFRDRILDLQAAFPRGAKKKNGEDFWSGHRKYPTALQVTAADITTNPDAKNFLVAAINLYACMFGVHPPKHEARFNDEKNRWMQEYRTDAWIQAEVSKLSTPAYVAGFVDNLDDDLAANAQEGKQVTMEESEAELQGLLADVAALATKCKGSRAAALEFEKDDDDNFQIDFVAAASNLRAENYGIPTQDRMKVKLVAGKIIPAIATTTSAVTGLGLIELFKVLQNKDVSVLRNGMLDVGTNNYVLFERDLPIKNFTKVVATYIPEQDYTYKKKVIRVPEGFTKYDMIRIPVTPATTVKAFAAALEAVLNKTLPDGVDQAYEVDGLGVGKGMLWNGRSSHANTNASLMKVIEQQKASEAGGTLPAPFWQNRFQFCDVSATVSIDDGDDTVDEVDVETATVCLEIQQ

[3] = target: AMP-activated protein kinase, AMPK (Homo sapiens) (UniProt P54646+O43741+P54619+Q9UGJ0+Q9Y478+Q13131+Q9UGI9); assay: AMP-dependent Kinase enzyme assay. An in vitro enzyme assay that detects ADP turnover that is directly proportional to AMPK activity. This uses naive AMPK that is activated during the assay with MK-8722; type: functional; settings: 30 µM
[4] = target: Sialic acid-binding Ig-like lectin 9 (Homo sapiens) (UniProt Q9Y336); assay: Hs-Siglec9 ALPHAscreen SOP 20170721; settings: 10 µM
Trypanosoma cruzi = assay: Trypanosoma cruzi phosphomannomutase and mannose-1-phosphate guanylyltransferase assay; type: functional; settings: 10 µM
[5] = target: T2, Arginase-2, mitochondrial (Homo sapiens) (UniProt P78540); assay: in vitro enzyme assay to detect the production of urea directly proportional to the activity of Arginase II; type: functional; settings: 33.3 µM; also: in the data most compounds retested in dose-response had high values
T2 sequence (whole entry): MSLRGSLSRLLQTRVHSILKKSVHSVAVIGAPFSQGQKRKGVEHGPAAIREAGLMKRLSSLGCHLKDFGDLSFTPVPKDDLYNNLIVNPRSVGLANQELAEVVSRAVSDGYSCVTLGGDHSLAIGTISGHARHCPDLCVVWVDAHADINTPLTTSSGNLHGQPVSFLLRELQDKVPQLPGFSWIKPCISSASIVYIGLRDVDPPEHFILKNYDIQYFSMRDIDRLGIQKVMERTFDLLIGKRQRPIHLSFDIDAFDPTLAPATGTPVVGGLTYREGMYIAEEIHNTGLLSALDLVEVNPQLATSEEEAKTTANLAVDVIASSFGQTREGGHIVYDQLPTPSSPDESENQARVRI

[6] = target: T3, Proteasome subunit beta (Trypanosoma cruzi) (UniProt O96673); assay: Trypanosoma cruzi proteasome chymotrypsin-like activity (TcProtChymo) assay.; also: in the data most compounds retested in dose-response had high values; type: functional; settings: 9.37 µM
T3 sequence (whole entry): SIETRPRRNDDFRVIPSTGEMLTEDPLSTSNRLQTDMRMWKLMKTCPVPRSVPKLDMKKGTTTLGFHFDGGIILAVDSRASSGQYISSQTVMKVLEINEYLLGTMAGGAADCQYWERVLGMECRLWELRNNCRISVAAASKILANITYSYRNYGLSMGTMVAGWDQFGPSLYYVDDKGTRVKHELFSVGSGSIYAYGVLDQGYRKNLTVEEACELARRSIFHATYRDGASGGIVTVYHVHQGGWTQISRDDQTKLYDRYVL

Homo sapiens = organism: Homo sapiens; assay: To identify inhibition of the IFN signalling (Jak-Stat) pathway via expression of an eGFP reporter gene under the control of an IFN-stimulated response element (ISRE) containing MxA promoter.; type: functional; settings: 30 µM
[7] = target: T4, Tyrosyl-tRNA synthetase, putative (Trypanosoma cruzi (strain CL Brener)) (UniProt Q4DSP6); assay: Trypanosoma cruzi tyrosyl tRNA synthetase (TcYRS) _High Tyrosine SOP; type: functional; settings: 30 µM; also: in the data most compounds retested in dose-response had high values
T4 sequence (whole entry): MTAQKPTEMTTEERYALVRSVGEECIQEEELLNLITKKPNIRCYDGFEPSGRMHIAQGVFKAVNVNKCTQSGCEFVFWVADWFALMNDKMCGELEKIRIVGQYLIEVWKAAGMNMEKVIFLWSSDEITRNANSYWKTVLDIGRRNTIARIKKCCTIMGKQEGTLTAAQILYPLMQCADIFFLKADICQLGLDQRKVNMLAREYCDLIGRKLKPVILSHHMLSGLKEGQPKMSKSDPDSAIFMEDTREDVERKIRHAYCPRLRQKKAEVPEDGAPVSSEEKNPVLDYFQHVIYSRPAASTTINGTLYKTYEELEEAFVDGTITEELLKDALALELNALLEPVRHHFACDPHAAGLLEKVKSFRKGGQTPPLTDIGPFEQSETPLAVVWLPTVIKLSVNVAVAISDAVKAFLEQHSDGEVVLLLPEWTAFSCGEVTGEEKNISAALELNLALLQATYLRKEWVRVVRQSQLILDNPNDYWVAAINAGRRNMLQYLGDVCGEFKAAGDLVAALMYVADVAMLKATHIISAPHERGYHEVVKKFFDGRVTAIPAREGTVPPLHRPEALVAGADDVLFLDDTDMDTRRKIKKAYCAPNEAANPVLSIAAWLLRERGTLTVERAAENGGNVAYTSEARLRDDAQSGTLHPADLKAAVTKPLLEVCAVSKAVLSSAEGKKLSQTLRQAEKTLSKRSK

[8] = target: T4, Tyrosyl-tRNA synthetase, putative (Trypanosoma cruzi (strain CL Brener)); assay: Trypanosoma cruzi tyrosyl tRNA synthetase (TcYRS) SOP; type: functional; settings: 30 µM
[9] = target: Chromo domain-containing protein 1 (Saccharomyces cerevisiae (strain ATCC 204508 / S288c) (Baker's yeast)) (UniProt P32657); assay: ScCHD-1 Enzyme Inhibition Assay; type: functional; settings: 30 µM; also: in the data most compounds retested in dose-response had high values
Chromo domain-containing protein 1 (Saccharomyces cerevisiae (strain ATCC 204508 / S288c) (Baker's yeast)), sequence (P32657 whole entry, the tested form may be a part): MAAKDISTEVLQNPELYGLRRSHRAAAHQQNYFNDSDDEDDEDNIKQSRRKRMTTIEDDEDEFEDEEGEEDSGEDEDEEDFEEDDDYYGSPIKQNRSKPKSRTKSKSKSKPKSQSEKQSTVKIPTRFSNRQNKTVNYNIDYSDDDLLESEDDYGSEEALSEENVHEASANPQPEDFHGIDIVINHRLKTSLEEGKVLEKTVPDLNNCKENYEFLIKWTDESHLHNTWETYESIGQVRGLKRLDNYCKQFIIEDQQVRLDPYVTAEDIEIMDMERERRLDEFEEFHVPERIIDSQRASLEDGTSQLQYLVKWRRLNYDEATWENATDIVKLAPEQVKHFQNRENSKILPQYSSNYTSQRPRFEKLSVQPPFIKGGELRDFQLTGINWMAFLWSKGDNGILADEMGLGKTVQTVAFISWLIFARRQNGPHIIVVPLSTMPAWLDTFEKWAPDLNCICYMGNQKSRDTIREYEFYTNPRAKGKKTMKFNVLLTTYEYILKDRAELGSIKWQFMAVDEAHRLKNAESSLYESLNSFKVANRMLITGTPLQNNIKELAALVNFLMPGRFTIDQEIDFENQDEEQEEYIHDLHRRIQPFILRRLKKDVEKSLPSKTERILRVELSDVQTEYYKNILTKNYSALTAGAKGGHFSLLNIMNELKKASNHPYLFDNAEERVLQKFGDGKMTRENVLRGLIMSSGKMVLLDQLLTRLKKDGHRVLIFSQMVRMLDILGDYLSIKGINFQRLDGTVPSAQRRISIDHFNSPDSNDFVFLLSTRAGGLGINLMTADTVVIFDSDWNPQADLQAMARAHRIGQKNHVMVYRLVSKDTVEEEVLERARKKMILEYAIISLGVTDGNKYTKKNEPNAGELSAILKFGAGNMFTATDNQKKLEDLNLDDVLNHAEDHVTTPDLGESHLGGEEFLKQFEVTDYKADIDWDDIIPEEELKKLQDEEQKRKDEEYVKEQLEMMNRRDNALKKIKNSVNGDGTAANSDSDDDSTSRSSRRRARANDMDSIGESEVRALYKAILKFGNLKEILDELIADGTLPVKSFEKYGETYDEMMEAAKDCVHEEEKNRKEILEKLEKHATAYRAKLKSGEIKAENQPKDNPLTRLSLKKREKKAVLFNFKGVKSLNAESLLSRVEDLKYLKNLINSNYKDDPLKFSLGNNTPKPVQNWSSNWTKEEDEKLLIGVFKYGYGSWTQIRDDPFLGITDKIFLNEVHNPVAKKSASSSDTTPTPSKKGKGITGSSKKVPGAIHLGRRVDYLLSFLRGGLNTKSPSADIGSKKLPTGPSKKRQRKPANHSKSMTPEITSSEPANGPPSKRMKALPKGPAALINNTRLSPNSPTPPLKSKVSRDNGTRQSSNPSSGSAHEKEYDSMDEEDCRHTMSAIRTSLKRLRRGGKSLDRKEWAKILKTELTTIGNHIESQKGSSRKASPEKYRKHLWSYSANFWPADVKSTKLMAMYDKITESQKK

Protein translocase subunit SecA (Escherichia coli (strain K12)), sequence (P10408 whole entry): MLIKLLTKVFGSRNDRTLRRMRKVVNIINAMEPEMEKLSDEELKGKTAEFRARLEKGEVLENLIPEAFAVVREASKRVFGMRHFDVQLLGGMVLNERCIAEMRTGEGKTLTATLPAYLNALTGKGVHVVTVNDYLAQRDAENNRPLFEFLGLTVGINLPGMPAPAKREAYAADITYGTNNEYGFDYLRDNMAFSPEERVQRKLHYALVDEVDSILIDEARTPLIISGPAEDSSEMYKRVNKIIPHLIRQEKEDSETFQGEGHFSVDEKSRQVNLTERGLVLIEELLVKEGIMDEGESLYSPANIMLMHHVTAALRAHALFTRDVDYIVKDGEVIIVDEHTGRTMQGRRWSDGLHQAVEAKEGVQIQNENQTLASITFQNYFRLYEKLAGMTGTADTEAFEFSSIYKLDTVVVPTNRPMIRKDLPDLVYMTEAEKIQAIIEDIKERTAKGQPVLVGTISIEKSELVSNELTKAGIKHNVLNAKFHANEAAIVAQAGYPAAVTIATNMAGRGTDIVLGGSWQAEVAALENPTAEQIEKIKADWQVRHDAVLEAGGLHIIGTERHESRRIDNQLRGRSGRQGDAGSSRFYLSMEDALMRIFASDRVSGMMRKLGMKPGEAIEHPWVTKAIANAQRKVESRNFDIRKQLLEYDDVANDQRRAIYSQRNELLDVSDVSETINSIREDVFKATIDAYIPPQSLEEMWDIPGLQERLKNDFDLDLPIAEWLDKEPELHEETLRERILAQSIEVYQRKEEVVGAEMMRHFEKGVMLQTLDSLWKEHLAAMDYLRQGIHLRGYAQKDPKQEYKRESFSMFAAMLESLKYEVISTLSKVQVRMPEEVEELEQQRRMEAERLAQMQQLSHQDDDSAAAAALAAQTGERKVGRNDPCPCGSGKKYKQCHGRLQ
Sialic acid-binding Ig-like lectin 9 (Homo sapiens), sequence (Q9Y336 whole entry): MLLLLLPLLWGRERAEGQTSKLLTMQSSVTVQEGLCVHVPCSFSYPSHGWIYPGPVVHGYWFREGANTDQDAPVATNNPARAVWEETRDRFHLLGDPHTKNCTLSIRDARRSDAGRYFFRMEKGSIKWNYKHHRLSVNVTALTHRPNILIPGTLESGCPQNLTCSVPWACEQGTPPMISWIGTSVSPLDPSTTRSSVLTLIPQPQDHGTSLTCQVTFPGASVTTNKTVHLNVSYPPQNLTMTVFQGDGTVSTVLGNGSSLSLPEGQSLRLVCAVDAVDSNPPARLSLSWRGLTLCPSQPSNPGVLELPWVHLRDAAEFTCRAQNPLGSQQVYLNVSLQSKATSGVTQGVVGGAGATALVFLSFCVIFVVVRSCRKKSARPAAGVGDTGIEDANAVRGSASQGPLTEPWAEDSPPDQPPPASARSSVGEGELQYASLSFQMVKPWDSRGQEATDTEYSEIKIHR

| SMILES | Percent Effect [1] | Percent Effect [2] | Percent Effect [3] | Percent Effect [4] | Percent Effect (Trypanosoma cruzi) | Percent Effect [5] | Percent Effect [6] | Percent Effect (Homo sapiens) | Percent Effect [7] | Percent Effect [8] | Percent Effect [9] |
| --- | --- | --- | --- | --- | --- | --- | --- | --- | --- | --- | --- |
| O=C(NCCN1CCCCC1)c1nc(-c2ccc3cc[nH]c3c2)no1 | -1.02% | 25.3% | -7.25% | 3.61% | 4.71% | -4.75% | 20.5% | -13.4% | 4.23% | 12.8% | -6.27% |
| Cc1nc(C)n(CC2CCCN(Cc3nnc(C(C)(C)C)o3)C2)n1 (configuration not stated) | -3.5% | 10.5% | 5.56% | -2.35% | 5.55% | 0% | 7.77% | -1.74% | 2.13% | 5.2% | -3.94% |
| COCCC(=O)N1CCC(c2noc3nc(C)cc(C(F)(F)F)c23)CC1 | -0.633% | 6.76% | 7.83% | 4.3% | -6.13% | -2.55% | 13.1% | 8.05% | 2.15% | 6.49% | 9.94% |
| Cc1nn(C(C)C)c(C)c1NC(=O)c1ccncc1 | -2.46% | 16.4% | -7.09% | 5.06% | 5.56% | 0.399% | 16.5% | -7.45% | 10.4% | 11.1% | -7.44% |
| O=C(c1ccsc1)N1C[C@@H](CN2CCCC2)[C@@H](CO)C1 | -10% | 2.67% | -3.05% | -2.17% | -5.36% | -5.21% | 4.71% | 2.13% | -1.64% | -1.24% | -4.1% |
| Cc1ccc(CN(Cc2ccccn2)C2CC(C)(C)NC(C)(C)C2)s1 | -1.39% | -4.05% | 8.17% | 7.72% | -3.95% | -0.232% | 8.27% | 5.16% | 4.3% | 3.9% | -9.63% |
| O=C(Nc1cccc(OCc2ccc(F)cc2)c1)C1COCCO1 (configuration not stated) | -4.66% | -8% | 0.674% | -3.67% | -1.27% | 1.04% | 14.3% | 5.69% | -8.2% | -3.7% | -0.73% |
| CCC(C)NC(=O)Nc1ccc(CN2CCOC2=O)cc1 (configuration not stated) | -5.29% | -6.94% | -16.3% | -0.797% | -5.15% | 0% | 12.1% | 21% | -2.1% | -5.13% | -1.28% |
| CC(=O)N1CCC(Oc2ccc(C#N)cn2)CC1 | -4.01% | 8.22% | 1.71% | 12.9% | 2.94% | 7.27% | 4.44% | 11.1% | 4.3% | 12.5% | -5.65% |
| CC(C)c1nc(CN2CCCCC2)cs1 | -4.24% | -5.2% | 15.4% | 0.118% | -0.686% | -0.632% | -1.54% | 47.1% | -2.86% | -2.35% | 0.144% |
| CN(C)C(=O)c1ccc2c(c1)N(C)C(CC(=O)NCCC(C)(C)C)CO2 (configuration not stated) | -3.89% | 9.72% | 3.96% | 13.4% | 5.73% | 22.1% | 14.4% | 2.35% | 3.16% | 10.3% | -5.3% |
| Cc1csc(CNC(=O)NC2CCN(c3ncccn3)CC2)n1 | -4.13% | 11% | -4.87% | 16.2% | 4.37% | -3.19% | 12.6% | 5.21% | 10.4% | 25.9% | -3.12% |
| COCC1CN(C(=O)CNC(C)=O)Cc2ncnn2C1 (configuration not stated) | -4.16% | 7.79% | 5.62% | 8.97% | 2.65% | 2.76% | 4.99% | -13.1% | 6.45% | 13.6% | 0.679% |
| CCC(O)CNC(=O)C1(N(C)Cc2ccccc2)Cc2ccccc2C1 (configuration not stated) | -4.2% | 2.67% | 3.26% | -1.75% | -2.63% | 3.12% | 8.72% | -26.6% | 1.64% | 8.64% | -5.97% |
| NC(=O)C1CN(C(=O)Nc2cc(Cl)cc(Cl)c2)CCO1 (configuration not stated) | -2.58% | 0% | 0.0499% | 4.99% | 4.17% | -3.19% | 12.1% | 22.7% | 4.17% | 11.1% | 2.8% |
| O=C(Cc1cccs1)NC1CCN(c2cccc(F)c2)CC1 | -3.15% | 16.4% | 6.31% | 18.6% | 2.74% | 7.27% | 9.05% | -1.55% | 5.38% | 15% | 1.6% |
| CN(C)S(=O)(=O)N1CCN(c2nccc(C(F)(F)F)n2)CC1 | -2.09% | 5.48% | 8.09% | 4.91% | 7.64% | 0.909% | 10.5% | 9.93% | 5.38% | 12.5% | -3.75% |
| CCOc1ncccc1NC(=O)N1CCc2ccccc2C1 | -2.4% | -5.41% | -19.1% | 3.06% | -2.14% | 7.95% | 0% | -3.53% | -1.98% | -1.22% | 9.66% |
| CCc1nnc(Nc2cccc(C3CCN(CCO)CC3)n2)s1 | -7.83% | 12.2% | 0.559% | 1.33% | 1.58% | -2.55% | 14% | 24% | 2.15% | 11.7% | -26.9% |
| CN(C)c1ccc(CCNC(=O)NCc2ccc(N(C)C)nc2)cc1 | -3.23% | 13.5% | 0.0846% | 11.2% | 1.98% | -5.21% | -4.14% | 5.54% | 7.39% | 18.5% | -9.13% |
| CC(=O)Nc1nc(C2CCN(CC(N)=O)CC2)cs1 | -1.36% | -6.76% | 6.42% | 5.54% | -4.35% | 3.48% | -3.9% | 5.69% | 0% | -3.9% | 11% |
| CC(C)(C)c1cnc(CN2CCCC2Cn2cccn2)o1 (configuration not stated) | -0.386% | 0% | 6.71% | -3.67% | 5.19% | -0.38% | 5.16% | -9.18% | 2.46% | 3.8% | -4.77% |
